Source: publication PMC5540273 (PLoS ONE, 2017)

Assays:
Details in all cases: concentration: 1 μM, replicates: in singlicate; n = 1
CAMKK2 = test system: CAMKK2
CASK = test system: CASK
CDC2L1 = test system: T1, CDC2L1
T1 construct: gene CDK11B

CDC2L2 = test system: CDC2L2
CDC2L5 = test system: T2, CDC2L5
T2 construct: gene CDK13

CDK11 = test system: T3, CDK11
T3 construct: gene CDK19

CDK2 = test system: CDK2
CDK3 = test system: CDK3
CDK4-cyclinD1 = test system: CDK4-cyclinD1
CDK4-cyclinD3 = test system: CDK4-cyclinD3
CDK4 = test system: CDK4
CDK5 = test system: CDK5
CDK7 = test system: CDK7
CDK8 = test system: CDK8
CDK9 = test system: CDK9
CDKL1 = test system: CDKL1
CDKL2 = test system: CDKL2
CDKL3 = test system: CDKL3
CDKL5 = test system: CDKL5
CHEK1 = test system: CHEK1
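Also: KINOMEscan kinase panel screen.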

Compound	%Inh (CAMKK2)	%Inh (CASK)	%Inh (CDC2L1)	%Inh (CDC2L2)	%Inh (CDC2L5)	%Inh (CDK11)	%Inh (CDK2)	%Inh (CDK3)	%Inh (CDK4-cyclinD1)	%Inh (CDK4-cyclinD3)	%Inh (CDK4)	%Inh (CDK5)	%Inh (CDK7)	%Inh (CDK8)	%Inh (CDK9)	%Inh (CDKL1)	%Inh (CDKL2)	%Inh (CDKL3)	%Inh (CDKL5)	%Inh (CHEK1)
Cc1cccc(-c2cc(Nc3ccncc3)c3ccccc3n2)n1 [GSK223675]	20%	0%	0%	19%	0%	7%	0%	0%	0%	9%	0%	0%	0%	0%	4%	0%	5%	0%	1%	0%
CCn1c(-c2cccnc2O)nc2cnccc21 [SB-736715]	0%	0%	0%	0%	0%	21%	0%	0%	7%	0%	4%	0%	0%	33%	0%	13%	0%	10%	0%	0%
Cc1ccc(-c2cc(-c3c[nH]nc3-c3ccccn3)ccn2)cc1 [GW684088]	26%	0%	0%	17%	0%	16%	0%	0%	28%	0%	43%	0%	9%	52%	5%	0%	28%	0%	0%	12%
CCCc1ccc(S(=O)(=O)NC2CCN(c3ccnc(Nc4ccc(F)cc4)n3)C2)cc1 (stereo not drawn) [GSK1379715]	0%	4%	0%	0%	98.6%	5%	0%	22%	0%	0%	0%	0%	0%	0%	0%	13%	38%	0%	0%	6%
Cc1ccc(NC(=O)Nc2cc(C(C)(C)C)nn2-c2ccccc2)cc1 [GSK1014915]	0%	12%	31%	7%	0%	62%	0%	8%	0%	4%	0%	8%	0%	58%	14%	15%	13%	0%	14%	24%
Nc1nc(-c2nccs2)c(-c2ccnc3ccccc23)s1 [GW693542]	0%	0%	0%	1%	0%	0%	0%	7%	0%	0%	15%	0%	0%	14%	0%	0%	26%	0%	4%	5%
Cn1ccc2ncnc(Oc3ccc(NC(=O)Nc4ccccc4)cc3)c21	0%	0%	0%	0%	0%	0%	0%	11%	0%	0%	0%	0%	13%	12%	9%	36%	2%	0%	17%	1%
Cc1nnc(-c2ccc3occ(-c4ccc(S(C)=O)cc4)c3c2)[nH]1 (stereo not drawn)	14%	0%	0%	0%	11%	0%	2%	7%	0%	2%	0%	0%	0%	0%	0%	0%	0%	0%	12%	0%
COc1ccccc1-c1ccc2c(NC(=O)C3CC3)n[nH]c2n1 [SB-711239]	0%	8%	0%	3%	2%	19%	0%	8%	9%	0%	33%	0%	0%	44%	0%	18%	23%	20%	3%	11%
